Test results from ChEMBL document CHEMBL1961873, “Compounds: GSK PKIS; Assays: Nanosyn kinase panel” (2012).

What was measured:
[1] = target: 5'-AMP-activated protein kinase catalytic subunit alpha-2 (Homo sapiens) (UniProt P54646); conditions: at 1 µM
[2] = target: T1, NUAK family SNF1-like kinase 1 (Homo sapiens) (UniProt O60285); conditions: at 0.1 µM
T1 sequence (whole entry): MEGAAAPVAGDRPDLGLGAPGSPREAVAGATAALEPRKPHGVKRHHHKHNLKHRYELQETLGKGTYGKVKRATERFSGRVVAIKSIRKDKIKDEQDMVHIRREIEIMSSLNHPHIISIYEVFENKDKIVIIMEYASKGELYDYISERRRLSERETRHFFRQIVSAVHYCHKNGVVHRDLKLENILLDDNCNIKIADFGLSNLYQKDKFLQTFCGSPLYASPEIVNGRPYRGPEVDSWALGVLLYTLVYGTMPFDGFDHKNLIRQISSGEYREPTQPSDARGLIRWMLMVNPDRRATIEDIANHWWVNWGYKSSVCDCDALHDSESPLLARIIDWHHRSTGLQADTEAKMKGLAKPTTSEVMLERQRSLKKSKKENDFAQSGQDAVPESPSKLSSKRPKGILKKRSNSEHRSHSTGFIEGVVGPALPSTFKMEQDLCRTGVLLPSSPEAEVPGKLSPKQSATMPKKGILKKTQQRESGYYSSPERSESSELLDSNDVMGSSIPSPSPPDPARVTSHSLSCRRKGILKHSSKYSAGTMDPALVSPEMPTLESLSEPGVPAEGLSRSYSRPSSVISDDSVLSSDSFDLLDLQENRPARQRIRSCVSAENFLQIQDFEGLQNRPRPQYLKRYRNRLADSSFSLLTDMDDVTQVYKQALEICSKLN

[3] = target: T1, NUAK family SNF1-like kinase 1 (Homo sapiens); conditions: at 1 µM
[4] = target: T2, Serine/threonine-protein kinase BRSK1 (Homo sapiens) (UniProt Q8TDC3); conditions: at 0.1 µM
T2 sequence (whole entry): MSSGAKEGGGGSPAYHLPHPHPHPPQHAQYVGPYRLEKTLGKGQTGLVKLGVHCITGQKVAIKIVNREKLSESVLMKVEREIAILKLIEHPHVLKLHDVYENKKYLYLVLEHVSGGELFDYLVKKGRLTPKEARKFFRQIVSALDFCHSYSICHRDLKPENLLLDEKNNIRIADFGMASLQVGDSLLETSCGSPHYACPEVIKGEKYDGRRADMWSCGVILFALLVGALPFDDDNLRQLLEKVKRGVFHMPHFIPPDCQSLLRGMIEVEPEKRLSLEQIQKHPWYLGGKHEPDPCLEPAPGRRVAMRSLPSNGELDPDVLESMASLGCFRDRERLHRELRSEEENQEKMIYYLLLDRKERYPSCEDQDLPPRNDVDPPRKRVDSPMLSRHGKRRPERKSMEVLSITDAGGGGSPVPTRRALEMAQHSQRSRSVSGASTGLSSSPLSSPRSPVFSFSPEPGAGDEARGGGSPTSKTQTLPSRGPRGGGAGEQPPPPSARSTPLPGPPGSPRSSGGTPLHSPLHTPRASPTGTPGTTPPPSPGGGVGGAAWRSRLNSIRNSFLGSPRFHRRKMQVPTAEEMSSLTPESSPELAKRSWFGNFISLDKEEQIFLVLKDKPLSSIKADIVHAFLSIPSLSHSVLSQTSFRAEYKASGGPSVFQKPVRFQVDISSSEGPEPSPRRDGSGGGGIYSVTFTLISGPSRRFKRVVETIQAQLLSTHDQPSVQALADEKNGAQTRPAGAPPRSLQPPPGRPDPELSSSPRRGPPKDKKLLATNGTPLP

[5] = target: T2, Serine/threonine-protein kinase BRSK1 (Homo sapiens); conditions: at 1 µM
[6] = target: T3, Serine/threonine-protein kinase BRSK2 (Homo sapiens) (UniProt Q8IWQ3); conditions: at 0.1 µM
T3 sequence (whole entry): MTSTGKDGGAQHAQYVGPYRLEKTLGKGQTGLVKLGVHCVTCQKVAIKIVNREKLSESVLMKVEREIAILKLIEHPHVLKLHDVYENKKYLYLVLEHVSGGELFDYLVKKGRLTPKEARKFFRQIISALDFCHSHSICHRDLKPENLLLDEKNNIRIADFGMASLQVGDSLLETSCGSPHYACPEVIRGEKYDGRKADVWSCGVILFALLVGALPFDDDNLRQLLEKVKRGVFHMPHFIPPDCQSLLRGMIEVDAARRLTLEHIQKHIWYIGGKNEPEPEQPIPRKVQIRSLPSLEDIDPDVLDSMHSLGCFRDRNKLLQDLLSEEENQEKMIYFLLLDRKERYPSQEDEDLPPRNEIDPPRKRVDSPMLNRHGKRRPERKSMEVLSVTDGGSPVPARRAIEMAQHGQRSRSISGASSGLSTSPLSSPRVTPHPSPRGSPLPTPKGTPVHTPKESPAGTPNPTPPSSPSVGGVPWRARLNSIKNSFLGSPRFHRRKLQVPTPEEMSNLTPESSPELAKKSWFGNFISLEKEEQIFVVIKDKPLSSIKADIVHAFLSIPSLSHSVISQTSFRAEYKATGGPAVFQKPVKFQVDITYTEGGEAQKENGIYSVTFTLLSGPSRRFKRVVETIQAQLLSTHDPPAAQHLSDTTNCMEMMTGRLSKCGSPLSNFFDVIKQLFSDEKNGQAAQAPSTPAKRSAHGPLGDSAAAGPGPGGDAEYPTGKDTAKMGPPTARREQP

[7] = target: T3, Serine/threonine-protein kinase BRSK2 (Homo sapiens); conditions: at 1 µM
[8] = target: Calcium/calmodulin-dependent protein kinase type 1D (Homo sapiens) (UniProt Q8IU85); conditions: at 0.1 µM
[9] = target: Calcium/calmodulin-dependent protein kinase type 1D (Homo sapiens) (UniProt Q8IU85); conditions: at 1 µM
[10] = target: Calcium/calmodulin-dependent protein kinase type II subunit alpha (Homo sapiens) (UniProt Q9UQM7); conditions: at 0.1 µM
[11] = target: Calcium/calmodulin-dependent protein kinase type II subunit alpha (Homo sapiens) (UniProt Q9UQM7); conditions: at 1 µM
[12] = target: Calcium/calmodulin-dependent protein kinase type II subunit delta (Homo sapiens) (UniProt Q13557); conditions: at 0.1 µM
[13] = target: Calcium/calmodulin-dependent protein kinase type II subunit delta (Homo sapiens) (UniProt Q13557); conditions: at 1 µM
[14] = target: T4, Calcium/calmodulin-dependent protein kinase type IV (Homo sapiens) (UniProt Q16566); conditions: at 0.1 µM
T4 sequence (whole entry): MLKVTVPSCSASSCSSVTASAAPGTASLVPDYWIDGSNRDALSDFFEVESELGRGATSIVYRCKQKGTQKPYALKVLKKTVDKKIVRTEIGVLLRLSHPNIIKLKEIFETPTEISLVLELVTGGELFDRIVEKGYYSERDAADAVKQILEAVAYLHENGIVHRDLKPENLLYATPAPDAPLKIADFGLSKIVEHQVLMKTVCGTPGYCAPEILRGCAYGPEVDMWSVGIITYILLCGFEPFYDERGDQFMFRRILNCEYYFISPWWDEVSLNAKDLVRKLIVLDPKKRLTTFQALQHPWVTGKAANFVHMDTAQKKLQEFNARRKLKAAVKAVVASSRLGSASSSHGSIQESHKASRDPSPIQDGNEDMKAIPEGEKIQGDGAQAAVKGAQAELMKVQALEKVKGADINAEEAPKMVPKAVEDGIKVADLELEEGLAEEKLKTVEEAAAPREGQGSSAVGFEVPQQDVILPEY

[15] = target: T4, Calcium/calmodulin-dependent protein kinase type IV (Homo sapiens); conditions: at 1 µM
[16] = target: T5, Serine/threonine-protein kinase Chk1 (Homo sapiens) (UniProt O14757); conditions: at 0.1 µM
T5 sequence (whole entry): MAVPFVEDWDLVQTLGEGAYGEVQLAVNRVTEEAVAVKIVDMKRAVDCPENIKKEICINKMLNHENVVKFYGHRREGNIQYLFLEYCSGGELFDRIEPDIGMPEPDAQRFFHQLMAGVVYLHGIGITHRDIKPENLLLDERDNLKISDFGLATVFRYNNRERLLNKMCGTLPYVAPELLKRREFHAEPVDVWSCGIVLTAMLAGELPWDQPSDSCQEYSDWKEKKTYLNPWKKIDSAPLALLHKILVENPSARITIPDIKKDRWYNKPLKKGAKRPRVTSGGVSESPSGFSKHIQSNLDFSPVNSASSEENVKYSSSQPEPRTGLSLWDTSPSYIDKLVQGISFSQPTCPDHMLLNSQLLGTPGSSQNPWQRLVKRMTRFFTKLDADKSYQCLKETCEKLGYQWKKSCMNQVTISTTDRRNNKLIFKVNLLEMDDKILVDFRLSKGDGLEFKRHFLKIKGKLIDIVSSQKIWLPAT

[17] = target: T5, Serine/threonine-protein kinase Chk1 (Homo sapiens); conditions: at 1 µM
[18] = target: Serine/threonine-protein kinase Chk2 (Homo sapiens) (UniProt O96017); conditions: at 0.1 µM
[19] = target: Serine/threonine-protein kinase Chk2 (Homo sapiens) (UniProt O96017); conditions: at 1 µM
[20] = target: Death-associated protein kinase 1 (Homo sapiens) (UniProt P53355); conditions: at 0.1 µM;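 also: reported figure is the mean inhibition of DAPK1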
Chain of Death-associated protein kinase 1 (Homo sapiens) (P53355 whole entry, looked up): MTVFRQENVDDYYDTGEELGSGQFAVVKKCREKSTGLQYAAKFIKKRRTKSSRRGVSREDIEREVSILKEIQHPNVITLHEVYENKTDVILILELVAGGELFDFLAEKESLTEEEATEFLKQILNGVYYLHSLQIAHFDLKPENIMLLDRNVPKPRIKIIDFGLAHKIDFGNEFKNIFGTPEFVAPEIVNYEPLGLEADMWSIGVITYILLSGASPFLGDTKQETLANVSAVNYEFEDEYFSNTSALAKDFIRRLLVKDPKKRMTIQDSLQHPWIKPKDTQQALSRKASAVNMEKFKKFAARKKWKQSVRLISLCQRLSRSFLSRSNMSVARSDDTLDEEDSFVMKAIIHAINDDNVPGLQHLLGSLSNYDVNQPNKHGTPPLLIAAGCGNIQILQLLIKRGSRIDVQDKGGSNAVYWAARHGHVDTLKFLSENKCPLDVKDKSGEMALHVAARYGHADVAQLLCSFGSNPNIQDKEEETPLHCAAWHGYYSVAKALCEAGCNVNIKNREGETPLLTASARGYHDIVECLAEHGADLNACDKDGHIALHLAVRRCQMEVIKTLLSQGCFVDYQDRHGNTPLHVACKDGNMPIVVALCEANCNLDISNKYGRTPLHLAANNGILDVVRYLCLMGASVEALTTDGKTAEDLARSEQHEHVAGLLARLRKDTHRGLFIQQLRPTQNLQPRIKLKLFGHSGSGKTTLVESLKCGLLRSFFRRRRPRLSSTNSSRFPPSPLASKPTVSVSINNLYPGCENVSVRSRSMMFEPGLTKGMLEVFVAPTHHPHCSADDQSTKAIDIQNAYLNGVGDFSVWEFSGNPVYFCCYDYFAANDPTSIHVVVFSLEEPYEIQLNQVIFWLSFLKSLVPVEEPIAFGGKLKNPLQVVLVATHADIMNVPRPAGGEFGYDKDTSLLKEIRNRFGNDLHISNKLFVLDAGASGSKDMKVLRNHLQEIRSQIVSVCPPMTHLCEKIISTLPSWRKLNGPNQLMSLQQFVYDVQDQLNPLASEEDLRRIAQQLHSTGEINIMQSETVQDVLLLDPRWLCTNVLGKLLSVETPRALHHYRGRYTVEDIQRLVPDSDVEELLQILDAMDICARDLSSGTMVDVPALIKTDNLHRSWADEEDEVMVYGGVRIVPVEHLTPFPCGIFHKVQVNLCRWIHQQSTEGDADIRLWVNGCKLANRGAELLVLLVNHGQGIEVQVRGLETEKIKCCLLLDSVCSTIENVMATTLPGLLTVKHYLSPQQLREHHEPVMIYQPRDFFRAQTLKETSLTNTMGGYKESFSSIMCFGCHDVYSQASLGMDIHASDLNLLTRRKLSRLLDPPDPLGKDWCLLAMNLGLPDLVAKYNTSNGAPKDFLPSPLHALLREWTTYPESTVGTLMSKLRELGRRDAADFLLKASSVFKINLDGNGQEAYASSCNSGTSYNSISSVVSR

Chain of Calcium/calmodulin-dependent protein kinase type II subunit delta (Homo sapiens) (Q13557 whole entry): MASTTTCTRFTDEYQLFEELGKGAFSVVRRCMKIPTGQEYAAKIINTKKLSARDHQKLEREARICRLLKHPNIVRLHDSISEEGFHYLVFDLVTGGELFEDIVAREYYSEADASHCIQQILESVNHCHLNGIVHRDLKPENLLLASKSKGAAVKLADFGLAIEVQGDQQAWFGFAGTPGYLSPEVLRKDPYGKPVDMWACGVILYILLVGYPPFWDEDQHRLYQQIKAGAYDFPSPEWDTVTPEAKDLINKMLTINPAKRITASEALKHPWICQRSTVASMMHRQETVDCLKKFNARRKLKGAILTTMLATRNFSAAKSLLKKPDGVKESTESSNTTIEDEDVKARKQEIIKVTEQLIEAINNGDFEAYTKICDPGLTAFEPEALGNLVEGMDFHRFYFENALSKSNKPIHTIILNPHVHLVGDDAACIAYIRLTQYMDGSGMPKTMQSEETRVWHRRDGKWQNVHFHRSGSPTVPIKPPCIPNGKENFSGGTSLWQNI
Chain of 5'-AMP-activated protein kinase catalytic subunit alpha-2 (Homo sapiens) (P54646 whole entry, looked up): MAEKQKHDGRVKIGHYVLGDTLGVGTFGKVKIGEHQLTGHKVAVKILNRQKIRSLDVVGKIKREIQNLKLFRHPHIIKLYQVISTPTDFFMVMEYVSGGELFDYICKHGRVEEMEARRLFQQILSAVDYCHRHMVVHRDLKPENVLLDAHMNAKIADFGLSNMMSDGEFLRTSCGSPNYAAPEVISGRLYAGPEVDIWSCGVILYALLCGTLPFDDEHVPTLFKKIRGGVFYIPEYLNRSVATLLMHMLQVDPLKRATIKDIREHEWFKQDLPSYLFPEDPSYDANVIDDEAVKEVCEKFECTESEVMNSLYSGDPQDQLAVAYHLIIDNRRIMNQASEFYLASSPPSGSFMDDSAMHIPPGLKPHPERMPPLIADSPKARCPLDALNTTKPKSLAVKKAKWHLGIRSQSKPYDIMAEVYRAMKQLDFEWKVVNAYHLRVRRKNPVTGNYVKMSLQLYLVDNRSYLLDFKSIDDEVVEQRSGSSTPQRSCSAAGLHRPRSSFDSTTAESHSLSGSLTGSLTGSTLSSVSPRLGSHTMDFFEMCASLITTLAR
Chain of Serine/threonine-protein kinase Chk2 (Homo sapiens) (O96017 whole entry): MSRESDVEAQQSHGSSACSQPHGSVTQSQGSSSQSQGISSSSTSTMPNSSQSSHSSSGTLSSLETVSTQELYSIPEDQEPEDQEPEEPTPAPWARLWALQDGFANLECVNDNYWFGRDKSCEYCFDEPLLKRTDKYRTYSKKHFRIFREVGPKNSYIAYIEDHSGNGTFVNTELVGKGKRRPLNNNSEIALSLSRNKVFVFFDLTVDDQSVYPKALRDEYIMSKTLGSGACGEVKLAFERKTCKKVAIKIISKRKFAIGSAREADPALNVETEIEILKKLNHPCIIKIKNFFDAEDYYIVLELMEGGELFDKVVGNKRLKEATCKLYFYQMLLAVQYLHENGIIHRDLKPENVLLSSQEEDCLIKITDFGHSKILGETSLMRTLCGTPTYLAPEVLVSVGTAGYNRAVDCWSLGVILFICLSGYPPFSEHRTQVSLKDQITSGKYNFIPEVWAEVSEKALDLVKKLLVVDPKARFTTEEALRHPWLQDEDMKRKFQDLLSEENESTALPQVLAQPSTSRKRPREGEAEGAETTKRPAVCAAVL
Chain of Calcium/calmodulin-dependent protein kinase type 1D (Homo sapiens) (Q8IU85 whole entry, looked up): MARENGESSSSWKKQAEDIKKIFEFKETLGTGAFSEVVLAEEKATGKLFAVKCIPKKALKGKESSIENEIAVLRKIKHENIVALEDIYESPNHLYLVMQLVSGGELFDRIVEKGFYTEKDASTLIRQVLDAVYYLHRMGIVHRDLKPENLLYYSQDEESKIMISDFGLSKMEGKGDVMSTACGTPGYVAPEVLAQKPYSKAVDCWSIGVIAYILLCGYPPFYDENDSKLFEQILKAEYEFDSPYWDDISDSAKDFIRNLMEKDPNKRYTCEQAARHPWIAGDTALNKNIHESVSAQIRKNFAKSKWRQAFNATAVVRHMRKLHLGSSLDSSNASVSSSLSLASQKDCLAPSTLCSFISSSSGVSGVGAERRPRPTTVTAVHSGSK
Chain of Calcium/calmodulin-dependent protein kinase type II subunit alpha (Homo sapiens) (Q9UQM7 whole entry): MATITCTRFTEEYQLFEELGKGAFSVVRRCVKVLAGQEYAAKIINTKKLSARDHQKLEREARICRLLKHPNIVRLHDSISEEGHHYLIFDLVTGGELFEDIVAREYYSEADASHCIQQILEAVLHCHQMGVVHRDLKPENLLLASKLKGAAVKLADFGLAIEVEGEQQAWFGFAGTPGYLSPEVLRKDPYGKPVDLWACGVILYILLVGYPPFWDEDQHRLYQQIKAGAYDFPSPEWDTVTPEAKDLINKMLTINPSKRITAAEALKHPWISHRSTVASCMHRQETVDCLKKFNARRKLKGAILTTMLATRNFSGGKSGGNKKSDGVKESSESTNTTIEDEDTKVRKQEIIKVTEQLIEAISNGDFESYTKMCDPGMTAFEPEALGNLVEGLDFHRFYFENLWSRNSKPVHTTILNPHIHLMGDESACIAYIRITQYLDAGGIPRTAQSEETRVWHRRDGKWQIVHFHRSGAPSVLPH

SMILES	inhibition [1] [%]	inhibition [2] [%]	inhibition [3] [%]	inhibition [4] [%]	inhibition [5] [%]	inhibition [6] [%]	inhibition [7] [%]	inhibition [8] [%]	inhibition [9] [%]	inhibition [10] [%]	inhibition [11] [%]	inhibition [12] [%]	inhibition [13] [%]	inhibition [14] [%]	inhibition [15] [%]	inhibition [16] [%]	inhibition [17] [%]	inhibition [18] [%]	inhibition [19] [%]	inhibition [20] [%]
COc1cc(/C=N/Nc2ncnc3[nH]ncc23)ccc1O	20.2	6.98	27.6	1.12	18	4.62	22.9	1.07	5.49	2.62	5.41	2.57	11.4	-0.14	-0.84	26.1	66.1	4.23	23.8	4.22
COc1ccc(-c2oc3ncnc(N)c3c2-c2ccc(NC(=O)Nc3cc(C(F)(F)F)ccc3F)cc2)cc1	7.89	4.62	9.26	5.38	11.7	8.06	13.9	1.06	11.9	4.73	16.9	6.01	21.5	0.6	13.4	8.35	6.88	2.06	3.88	5.33
NS(=O)(=O)c1ccc(Nc2ncc(-c3ccccc3)o2)cc1	9.24	10.7	37.2	1.52	15.3	2.58	17	0.42	0.85	4.27	4.77	2.92	7.79	-0.86	-0.71	0.75	7.56	1.94	3.97	3.79
COc1ccc(-c2nn3ncccc3c2-c2ccnc(Nc3ccc4c(c3)OCCO4)n2)cc1	0.38	-0.71	2.67	-0.94	2.44	0.33	1.64	9.78	0.03	0.38	-2.04	0.97	0.2	1.75	-0.47	-2.62	-1.19	-1.05	0.02	2.51
COc1ccc(CNC(=O)c2ccc(-c3cc(-c4nnc(C)o4)ccc3C)cc2)cc1	2.36	2.93	5.45	0.61	8.76	3.42	13	1.11	-0.23	1.23	0.47	0.75	-0.53	-1.83	-4.17	6.78	8.82	6.34	7.55	9.67
c1ccc(COc2ccc(Nc3ncnc4ccc(-c5ccco5)cc34)cc2)cc1	3.28	-0.16	-1.67	-0.97	1.48	0.91	1.54	0.28	11.7	2.01	0.02	0.67	0.25	1.19	0.04	0.21	-0.59	1.08	4.69	2.45
